Consider four molecules from ChEMBL document CHEMBL2218924, “A broad activity screen in support of a chemogenomic map for kinase signalling research and drug discovery” (Biochem J, 2013).

The target of assay [1] is T1, Muscle, skeletal receptor tyrosine-protein kinase (Homo sapiens) (UniProt O15146).
T1 sequence (whole entry): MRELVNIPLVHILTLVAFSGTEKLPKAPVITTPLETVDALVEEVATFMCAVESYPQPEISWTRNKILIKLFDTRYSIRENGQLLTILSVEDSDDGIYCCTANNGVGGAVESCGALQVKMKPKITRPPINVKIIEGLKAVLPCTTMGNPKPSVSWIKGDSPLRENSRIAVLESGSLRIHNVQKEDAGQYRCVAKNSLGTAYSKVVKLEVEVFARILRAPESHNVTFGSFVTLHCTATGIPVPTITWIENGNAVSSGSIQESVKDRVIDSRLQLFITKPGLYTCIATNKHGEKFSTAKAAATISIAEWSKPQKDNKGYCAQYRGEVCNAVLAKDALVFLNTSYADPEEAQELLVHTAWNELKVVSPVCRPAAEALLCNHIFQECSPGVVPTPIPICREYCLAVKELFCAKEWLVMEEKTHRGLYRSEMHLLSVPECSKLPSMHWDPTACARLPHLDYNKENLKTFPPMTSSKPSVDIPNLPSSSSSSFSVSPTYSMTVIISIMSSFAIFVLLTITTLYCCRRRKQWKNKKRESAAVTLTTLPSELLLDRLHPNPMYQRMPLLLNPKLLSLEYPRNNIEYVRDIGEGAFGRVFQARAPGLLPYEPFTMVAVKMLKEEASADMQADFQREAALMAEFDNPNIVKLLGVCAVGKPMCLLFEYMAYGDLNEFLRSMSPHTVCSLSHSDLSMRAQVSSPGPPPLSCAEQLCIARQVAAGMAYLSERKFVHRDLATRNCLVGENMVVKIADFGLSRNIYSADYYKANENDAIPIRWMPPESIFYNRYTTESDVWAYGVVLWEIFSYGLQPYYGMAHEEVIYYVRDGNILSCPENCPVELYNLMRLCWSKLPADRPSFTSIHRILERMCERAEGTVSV
As to conditions: at 1 µM.

Assay [2] has as its target T1, Muscle, skeletal receptor tyrosine-protein kinase (Homo sapiens). To be noted: at 10 µM.
Assay [3] concerns the target T2, Serine/threonine-protein kinase Nek11 (Homo sapiens) (UniProt Q8NG66).
T2 sequence (whole entry): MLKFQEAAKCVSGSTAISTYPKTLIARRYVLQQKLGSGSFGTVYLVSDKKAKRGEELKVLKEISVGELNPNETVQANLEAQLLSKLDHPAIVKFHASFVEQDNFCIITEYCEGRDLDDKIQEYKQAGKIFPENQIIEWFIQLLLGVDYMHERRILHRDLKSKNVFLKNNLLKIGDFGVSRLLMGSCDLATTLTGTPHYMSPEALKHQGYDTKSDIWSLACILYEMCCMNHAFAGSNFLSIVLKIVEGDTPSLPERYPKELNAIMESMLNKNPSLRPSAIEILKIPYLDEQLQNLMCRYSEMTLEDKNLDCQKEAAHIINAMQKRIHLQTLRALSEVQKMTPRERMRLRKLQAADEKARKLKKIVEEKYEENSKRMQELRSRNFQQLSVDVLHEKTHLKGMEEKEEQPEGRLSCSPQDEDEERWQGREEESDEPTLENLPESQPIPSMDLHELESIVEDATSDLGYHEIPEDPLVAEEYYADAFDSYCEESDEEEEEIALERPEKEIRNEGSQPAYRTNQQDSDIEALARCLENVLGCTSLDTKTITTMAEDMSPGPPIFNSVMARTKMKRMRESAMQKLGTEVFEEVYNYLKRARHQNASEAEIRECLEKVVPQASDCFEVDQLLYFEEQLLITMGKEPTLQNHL
To be noted: at 1 µM.

Assay [4] concerns the target T2, Serine/threonine-protein kinase Nek11 (Homo sapiens). To be noted: at 10 µM.
In assay [5] the target is T3, Serine/threonine-protein kinase Nek2 (Homo sapiens) (UniProt P51955).
T3 sequence (whole entry): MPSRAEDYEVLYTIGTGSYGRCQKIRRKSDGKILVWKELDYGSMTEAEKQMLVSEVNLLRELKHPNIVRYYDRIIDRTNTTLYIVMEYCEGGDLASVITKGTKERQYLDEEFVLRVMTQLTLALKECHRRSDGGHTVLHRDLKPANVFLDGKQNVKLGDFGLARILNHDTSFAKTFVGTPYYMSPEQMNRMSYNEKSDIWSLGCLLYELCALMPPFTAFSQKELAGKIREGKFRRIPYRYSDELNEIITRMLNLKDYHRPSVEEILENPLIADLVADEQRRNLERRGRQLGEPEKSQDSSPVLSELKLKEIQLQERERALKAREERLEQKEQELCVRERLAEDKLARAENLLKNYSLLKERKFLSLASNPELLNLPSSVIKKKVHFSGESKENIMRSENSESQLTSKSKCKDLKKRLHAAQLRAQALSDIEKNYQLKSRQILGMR
To be noted: at 1 µM.

In assay [6] the target is T3, Serine/threonine-protein kinase Nek2 (Homo sapiens). As to conditions: at 10 µM.
The target of assay [7] is T4, Serine/threonine-protein kinase Nek3 (Homo sapiens) (UniProt P51956).
T4 sequence (whole entry): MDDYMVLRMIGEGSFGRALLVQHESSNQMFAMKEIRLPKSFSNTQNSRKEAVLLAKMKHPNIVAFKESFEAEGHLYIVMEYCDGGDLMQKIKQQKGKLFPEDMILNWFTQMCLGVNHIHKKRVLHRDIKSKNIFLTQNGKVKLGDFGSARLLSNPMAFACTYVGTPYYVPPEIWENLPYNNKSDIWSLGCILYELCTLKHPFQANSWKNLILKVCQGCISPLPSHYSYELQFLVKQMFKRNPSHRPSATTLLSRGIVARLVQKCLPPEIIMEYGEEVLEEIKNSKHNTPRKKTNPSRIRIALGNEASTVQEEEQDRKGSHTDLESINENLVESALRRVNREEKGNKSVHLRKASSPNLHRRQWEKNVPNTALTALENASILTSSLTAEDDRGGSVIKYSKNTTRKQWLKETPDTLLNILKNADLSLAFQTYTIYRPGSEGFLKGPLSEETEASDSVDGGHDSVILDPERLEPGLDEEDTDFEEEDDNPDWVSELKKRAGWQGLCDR
As to conditions: at 1 µM.

Assay [8] concerns the target T4, Serine/threonine-protein kinase Nek3 (Homo sapiens). As to conditions: at 10 µM.
For assay [9], the target named is Serine/threonine-protein kinase tousled-like 2 (Homo sapiens) (UniProt Q86UE8). To be noted: at 1 µM.
Sequence of Serine/threonine-protein kinase tousled-like 2 (Homo sapiens) (Q86UE8 whole entry, looked up): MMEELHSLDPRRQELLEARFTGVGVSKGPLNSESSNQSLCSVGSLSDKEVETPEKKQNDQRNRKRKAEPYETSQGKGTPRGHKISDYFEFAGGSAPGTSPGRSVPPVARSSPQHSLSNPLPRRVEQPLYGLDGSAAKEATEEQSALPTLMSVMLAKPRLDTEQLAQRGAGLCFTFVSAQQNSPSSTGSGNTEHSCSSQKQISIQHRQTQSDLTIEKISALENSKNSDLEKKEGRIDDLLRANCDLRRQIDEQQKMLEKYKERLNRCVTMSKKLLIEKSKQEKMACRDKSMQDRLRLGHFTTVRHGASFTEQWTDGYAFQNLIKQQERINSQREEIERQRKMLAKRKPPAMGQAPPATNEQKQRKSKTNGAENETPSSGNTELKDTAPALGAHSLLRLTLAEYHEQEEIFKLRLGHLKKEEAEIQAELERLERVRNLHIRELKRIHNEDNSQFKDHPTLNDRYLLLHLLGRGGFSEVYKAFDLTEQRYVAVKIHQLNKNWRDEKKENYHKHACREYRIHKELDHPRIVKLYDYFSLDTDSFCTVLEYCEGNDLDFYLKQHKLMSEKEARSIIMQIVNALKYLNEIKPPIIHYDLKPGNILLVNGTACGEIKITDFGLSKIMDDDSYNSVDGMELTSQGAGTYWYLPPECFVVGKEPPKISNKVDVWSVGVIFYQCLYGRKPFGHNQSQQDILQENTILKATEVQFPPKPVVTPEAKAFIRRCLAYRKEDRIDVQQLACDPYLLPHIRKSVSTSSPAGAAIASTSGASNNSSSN
Assay [10] has the same target. To be noted: at 10 µM.
Assay [11] addresses T5, Testis-specific serine/threonine-protein kinase 1 (Homo sapiens) (UniProt Q9BXA7).
T5 sequence (whole entry): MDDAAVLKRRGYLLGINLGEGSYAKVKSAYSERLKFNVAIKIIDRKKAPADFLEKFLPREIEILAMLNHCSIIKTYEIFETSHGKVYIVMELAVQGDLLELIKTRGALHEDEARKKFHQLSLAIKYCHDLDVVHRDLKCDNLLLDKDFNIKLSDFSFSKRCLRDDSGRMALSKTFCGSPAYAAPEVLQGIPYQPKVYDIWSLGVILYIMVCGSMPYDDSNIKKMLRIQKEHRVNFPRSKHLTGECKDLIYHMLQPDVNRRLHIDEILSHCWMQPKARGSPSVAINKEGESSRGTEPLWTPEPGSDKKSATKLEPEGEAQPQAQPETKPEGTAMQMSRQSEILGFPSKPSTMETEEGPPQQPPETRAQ
As to conditions: at 1 µM.

The target in assay [12] is T5, Testis-specific serine/threonine-protein kinase 1 (Homo sapiens). As to conditions: at 10 µM.
For assay [13], the target named is T6, Testis-specific serine/threonine-protein kinase 2 (Homo sapiens) (UniProt Q96PF2).
T6 sequence (whole entry): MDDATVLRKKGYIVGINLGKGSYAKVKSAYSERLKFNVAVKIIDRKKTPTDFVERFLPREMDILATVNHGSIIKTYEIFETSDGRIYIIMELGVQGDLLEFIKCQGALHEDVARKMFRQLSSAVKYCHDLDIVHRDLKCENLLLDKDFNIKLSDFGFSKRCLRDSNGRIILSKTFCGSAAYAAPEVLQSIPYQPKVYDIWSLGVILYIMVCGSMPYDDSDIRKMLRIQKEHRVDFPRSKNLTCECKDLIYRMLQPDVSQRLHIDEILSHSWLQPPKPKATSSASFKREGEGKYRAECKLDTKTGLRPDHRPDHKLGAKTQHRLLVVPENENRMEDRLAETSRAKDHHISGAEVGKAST
To be noted: at 10 µM.

Assay [14] addresses T7, Tyrosine-protein kinase Tec (Homo sapiens) (UniProt P42680).
T7 sequence (whole entry): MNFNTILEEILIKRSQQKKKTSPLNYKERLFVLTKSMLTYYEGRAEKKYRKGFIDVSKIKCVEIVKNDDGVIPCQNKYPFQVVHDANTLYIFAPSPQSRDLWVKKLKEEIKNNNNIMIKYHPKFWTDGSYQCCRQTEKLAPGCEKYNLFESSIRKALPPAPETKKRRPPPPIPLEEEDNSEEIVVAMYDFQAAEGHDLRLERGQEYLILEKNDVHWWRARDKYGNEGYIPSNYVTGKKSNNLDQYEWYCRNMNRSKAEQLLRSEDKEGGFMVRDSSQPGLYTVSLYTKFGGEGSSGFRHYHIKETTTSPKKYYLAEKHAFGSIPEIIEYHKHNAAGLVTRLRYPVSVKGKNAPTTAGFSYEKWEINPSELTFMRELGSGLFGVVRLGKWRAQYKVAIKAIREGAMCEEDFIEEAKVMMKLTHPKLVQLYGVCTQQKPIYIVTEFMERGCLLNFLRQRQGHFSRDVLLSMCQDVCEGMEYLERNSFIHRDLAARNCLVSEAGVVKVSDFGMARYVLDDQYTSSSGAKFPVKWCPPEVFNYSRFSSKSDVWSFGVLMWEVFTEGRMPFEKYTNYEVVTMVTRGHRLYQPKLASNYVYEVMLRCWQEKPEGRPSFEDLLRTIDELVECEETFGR
As to conditions: at 1 µM.

In assay [15] the target is T7, Tyrosine-protein kinase Tec (Homo sapiens). As to conditions: at 10 µM.
The target of assay [16] is Angiopoietin-1 receptor (Homo sapiens) (UniProt Q02763). To be noted: at 1 µM.
Sequence of Angiopoietin-1 receptor (Homo sapiens) (Q02763 whole entry): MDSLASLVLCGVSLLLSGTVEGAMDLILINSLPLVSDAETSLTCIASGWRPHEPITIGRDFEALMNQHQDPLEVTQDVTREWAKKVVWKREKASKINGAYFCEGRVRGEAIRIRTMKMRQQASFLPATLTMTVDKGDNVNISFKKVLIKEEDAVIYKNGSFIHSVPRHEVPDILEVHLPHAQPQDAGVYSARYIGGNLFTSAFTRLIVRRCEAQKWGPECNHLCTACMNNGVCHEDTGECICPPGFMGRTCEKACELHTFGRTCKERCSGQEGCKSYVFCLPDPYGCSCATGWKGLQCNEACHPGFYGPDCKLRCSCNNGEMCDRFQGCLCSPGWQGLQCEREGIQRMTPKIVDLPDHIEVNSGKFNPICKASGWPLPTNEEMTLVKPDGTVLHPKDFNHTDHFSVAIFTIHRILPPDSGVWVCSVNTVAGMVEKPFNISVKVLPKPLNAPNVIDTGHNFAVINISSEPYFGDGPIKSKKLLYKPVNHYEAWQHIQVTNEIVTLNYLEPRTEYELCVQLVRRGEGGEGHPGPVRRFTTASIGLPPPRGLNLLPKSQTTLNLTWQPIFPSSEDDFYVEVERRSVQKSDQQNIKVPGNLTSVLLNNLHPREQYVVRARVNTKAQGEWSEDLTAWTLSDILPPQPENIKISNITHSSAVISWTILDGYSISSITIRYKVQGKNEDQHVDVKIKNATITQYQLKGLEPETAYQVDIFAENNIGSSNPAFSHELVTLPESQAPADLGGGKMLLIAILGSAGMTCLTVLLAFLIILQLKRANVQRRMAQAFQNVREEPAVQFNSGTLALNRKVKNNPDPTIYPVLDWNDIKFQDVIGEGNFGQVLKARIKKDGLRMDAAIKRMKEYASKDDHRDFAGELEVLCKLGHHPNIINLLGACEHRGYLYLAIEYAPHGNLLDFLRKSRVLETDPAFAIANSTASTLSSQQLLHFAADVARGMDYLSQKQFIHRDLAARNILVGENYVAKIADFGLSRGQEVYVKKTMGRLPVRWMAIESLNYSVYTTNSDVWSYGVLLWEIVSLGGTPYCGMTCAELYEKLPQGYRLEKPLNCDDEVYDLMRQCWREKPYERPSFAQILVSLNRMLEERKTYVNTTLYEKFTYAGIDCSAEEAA
Assay [17] shares this target. To be noted: at 10 µM.
Assay [18] has as its target High affinity nerve growth factor receptor (Homo sapiens) (UniProt P04629). To be noted: at 1 µM.
The target is the same in assay [19]. To be noted: at 10 µM.
Assay [20] addresses BDNF/NT-3 growth factors receptor (Homo sapiens) (UniProt Q16620). As to conditions: at 1 µM.

Sequence of BDNF/NT-3 growth factors receptor (Homo sapiens) (Q16620 32-822 limits assumed): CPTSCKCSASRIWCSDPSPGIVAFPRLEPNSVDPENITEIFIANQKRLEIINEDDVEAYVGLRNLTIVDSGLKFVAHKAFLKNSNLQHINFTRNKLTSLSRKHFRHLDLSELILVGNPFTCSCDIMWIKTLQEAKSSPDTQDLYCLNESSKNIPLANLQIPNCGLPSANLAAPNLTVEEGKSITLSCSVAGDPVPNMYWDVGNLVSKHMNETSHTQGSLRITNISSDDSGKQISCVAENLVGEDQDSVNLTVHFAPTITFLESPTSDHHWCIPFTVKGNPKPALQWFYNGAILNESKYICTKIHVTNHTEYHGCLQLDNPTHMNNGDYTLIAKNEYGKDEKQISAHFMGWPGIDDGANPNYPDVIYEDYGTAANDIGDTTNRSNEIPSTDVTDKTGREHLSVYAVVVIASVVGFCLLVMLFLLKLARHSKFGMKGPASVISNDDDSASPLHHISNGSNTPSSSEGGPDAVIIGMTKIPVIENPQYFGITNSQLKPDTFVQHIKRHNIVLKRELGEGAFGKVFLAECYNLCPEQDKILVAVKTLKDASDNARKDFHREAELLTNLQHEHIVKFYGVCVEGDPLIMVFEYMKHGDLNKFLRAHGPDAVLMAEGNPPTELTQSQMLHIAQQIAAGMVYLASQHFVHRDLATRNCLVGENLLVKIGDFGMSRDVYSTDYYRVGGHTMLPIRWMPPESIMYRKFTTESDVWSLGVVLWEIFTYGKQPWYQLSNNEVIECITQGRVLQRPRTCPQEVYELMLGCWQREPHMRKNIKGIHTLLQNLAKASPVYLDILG
Sequence of High affinity nerve growth factor receptor (Homo sapiens) (P04629 33-796 limits assumed): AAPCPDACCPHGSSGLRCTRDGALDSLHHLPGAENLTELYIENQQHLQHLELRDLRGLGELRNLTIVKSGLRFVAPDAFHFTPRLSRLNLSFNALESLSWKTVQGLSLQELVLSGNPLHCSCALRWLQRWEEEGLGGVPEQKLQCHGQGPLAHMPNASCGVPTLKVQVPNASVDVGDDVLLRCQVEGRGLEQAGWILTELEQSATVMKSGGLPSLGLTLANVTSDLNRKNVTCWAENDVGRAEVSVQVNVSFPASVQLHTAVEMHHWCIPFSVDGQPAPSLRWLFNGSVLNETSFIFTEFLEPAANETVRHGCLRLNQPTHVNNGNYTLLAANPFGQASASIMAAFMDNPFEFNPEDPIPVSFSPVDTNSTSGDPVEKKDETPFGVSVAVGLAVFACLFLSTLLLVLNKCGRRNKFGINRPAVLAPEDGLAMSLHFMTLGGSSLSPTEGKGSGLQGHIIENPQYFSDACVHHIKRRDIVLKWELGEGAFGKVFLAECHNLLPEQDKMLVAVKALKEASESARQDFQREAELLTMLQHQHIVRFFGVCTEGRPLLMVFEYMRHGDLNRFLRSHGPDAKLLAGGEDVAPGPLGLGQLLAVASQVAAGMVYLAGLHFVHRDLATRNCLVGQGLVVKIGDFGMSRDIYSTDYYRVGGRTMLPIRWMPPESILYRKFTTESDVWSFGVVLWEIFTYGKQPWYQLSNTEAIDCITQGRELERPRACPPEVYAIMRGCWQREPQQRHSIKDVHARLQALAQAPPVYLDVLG

`Oc1ccc(-c2nc(-c3ccc(F)cc3)c(-c3ccncc3)[nH]2)cc1`: the residual activity in assay [1] came out at 92%; in assay [2], 77%; in assay [3], 85%; in [4], 66%; in [5], 127%; in [6], 99%. Further, the residual activity in assay [7] worked out at 85%; in assay [8], 104%; in assay [9], 112%; in assay [10], 100%; in assay [11], 112%; in assay [12], 83%. In addition, the residual activity worked out at 113% in assay [13]; 87% in [14]; 55% in [15]; 109% in assay [16]; 49% in assay [17]; 107% in [18]. Besides, the residual activity in [19] was 83%; in assay [20], 99%.

`NC(=O)c1ccc2[nH]c(-c3ccc(Oc4ccc(Cl)cc4)cc3)nc2c1`: the residual activity in assay [1] is 84%; in [2] it was 63%; in assay [3], 54%; in [4], 33%; in assay [5] it was 82%; in assay [6] it was 82%. Besides, the residual activity in assay [7] is 75%; in assay [8], 91%; in assay [9] it was 86%; in assay [10], 82%; in [11] it was 101%; in assay [12] it was 80%. For the same molecule, the residual activity in assay [13] stood at 95%; in assay [14], 106%; in assay [15], 92%; in [16] it was 109%; in [17], 131%; in assay [18], 78%. In addition, the residual activity in assay [19] worked out at 54%; in assay [20] it was 103%.

For the molecule `O=C(Nc1cccc(Nc2cc(Nc3cccc(C(F)(F)F)c3)ncn2)c1)C1CC1`, the residual activity in assay [1] was found to be 96%; in assay [2] it was 48%; in assay [3], 117%; in assay [4], 103%; in assay [5], 73%; in [6] it was 96%. The residual activity in [7] amounted to 95%; in [8], 63%; in assay [9] it was 102%; in assay [10], 97%; in [11], 101%; in [12], 87%. For the same molecule, the residual activity was 77% in assay [13]; 96% in assay [14]; 27% in [15]; 60% in assay [16]; 70% in assay [17]; 68% in assay [18]. Also, the residual activity in assay [19] worked out at 9%; in assay [20] it was 76%.

Take `O=[N+]([O-])c1ccc(-c2nc(-c3ccc(F)cc3)c(-c3ccncc3)[nH]2)cc1`: the residual activity in [1] came out at 102%; in assay [2], 92%; in assay [3], 57%; in assay [4], 75%; in assay [5], 99%; in assay [6], 100%. For the same molecule, the residual activity in [7] amounted to 90%; in [8], 92%; in assay [9] it was 107%; in assay [10], 101%; in assay [11], 97%; in assay [12], 85%. Also, the residual activity came out at 94% in [13]; 98% in [14]; 70% in [15]; 98% in assay [16]; 86% in [17]; 96% in [18]. Further, the residual activity in [19] stood at 90%; in assay [20], 98%.

As a reminder, the residual activity is the signal under treatment as a percentage of the control signal.
